Where “and” joins values, the source holds several entries; their conditions need not be identical. Equal values may be shown once. Inconclusive results are not listed. Calls of active or inactive are those of the source. Unless noted, calls come from the whole dose curve; as a rule, active = well fitted curve in the direction sought with a large enough effect; inconclusive = small, poorly fitted or top-dose-only effect, or another doubt; inactive = no such curve, though single readings can be large; an effect the other way counts as inactive or inconclusive. Numbered stars: 1 amine (or outer) side, 2 acyl side, 3 side chain; on linkers, the order of the positions; unused ones are H or OH. Bridge positions count the residues as written; N and C are the ends. Square brackets hold non-standard residues; d marks the D form. Peptide text beside a SMILES is read from it. I, II: the chains in the order shown. Actinocin(9to1) = Cc1c2oc3c(C)ccc(C(=O)[*:1])c3nc-2c(C(=O)[*:2])c(N)c1=O; NMeV = CN[C@H](C(=O)O)C(C)C; Sar = CNCC(=O)O
Experiments:
[1] = target: Alpha-galactosidase A (Homo sapiens) (UniProt P06280); test: Counterscreen for Glucocerebrosidase Inhibitors: qHTS Assay for Human alpha-Galactosidase at pH 4.5 (AID 992); note: 0% is about no effect
Chain of Alpha-galactosidase A (Homo sapiens) (P06280 whole entry, looked up): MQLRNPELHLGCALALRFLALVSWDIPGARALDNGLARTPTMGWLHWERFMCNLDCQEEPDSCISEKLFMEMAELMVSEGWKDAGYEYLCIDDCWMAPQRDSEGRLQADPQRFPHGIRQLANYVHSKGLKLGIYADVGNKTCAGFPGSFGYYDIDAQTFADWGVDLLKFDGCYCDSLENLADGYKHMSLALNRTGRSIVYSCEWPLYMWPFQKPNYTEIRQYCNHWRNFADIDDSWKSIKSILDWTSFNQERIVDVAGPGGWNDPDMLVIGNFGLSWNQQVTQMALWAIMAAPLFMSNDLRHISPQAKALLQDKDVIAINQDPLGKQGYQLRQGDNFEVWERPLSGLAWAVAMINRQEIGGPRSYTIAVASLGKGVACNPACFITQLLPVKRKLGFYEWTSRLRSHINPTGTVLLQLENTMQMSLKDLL
Summary of the method: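 Citrate buffer pH 4.5, Tween-20 0.005%. Enzyme 2 nM, substrate 80 uM, 20 min RT. Stop pH 10. Fluorescence Ex 365/Em 440. AC50 by Hill fit.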

[2] = target: alpha-glucosidase (Oryza sativa, rice) (UniProt Q653V4); test: Counterscreen for Glucocerebrosidase Inhibitors: qHTS Assay for Rice alpha-Glucosidase at pH 5.0 (AID 997);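 note: 0% = full activity with enzyme and -100% = basal without enzyme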
Summary of the method: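 Endpoint fluorogenic assay at pH 5.0: compounds (0.7 nM to 77 uM) titrated against 4 nM rice enzyme and 400 uM 4-MU-alpha-glucoside for 20 min at room temperature; NaOH/glycine stop, read ex 365/em 440 nm, Hill-fitted AC50.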

[3] = qHTS Assay for Lipid Storage Modulators (AID 1519; calls by dose curve; for activity change, negative = inhibition: % is set by controls: 0 for no effect and ±100 for the full control effect); conditions: Drosophila S3 cells, BODIPY lipid droplet/cell ratio, laser cytometry, cells loaded with oleic acid
Summary of the method: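 Cells seeded at 5,000 per well were treated with compounds over a concentration series and loaded with oleic acid (400 uM, as added). Lipid droplet fluorescence (488 nm excitation, 500-530 nm channel) was read by laser-scanning cytometry and normalized to 20 uM Triacsin C.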

[4] = target: DNA repair nuclease/redox regulator APEX1 (Homo sapiens) (UniProt P27695); test: qHTS Validation Assay for Inhibitors of the Human Apurinic/apyrimidinic Endonuclease 1 (APE1) (AID 1705;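 note: TAMRA fluorescence gain over two minutes as APE1 cuts a quenched THF abasic duplex; % is set by controls: 0 for no effect and ±100 for the full control effect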)
Chain of DNA repair nuclease/redox regulator APEX1 (Homo sapiens) (P27695 whole entry, looked up): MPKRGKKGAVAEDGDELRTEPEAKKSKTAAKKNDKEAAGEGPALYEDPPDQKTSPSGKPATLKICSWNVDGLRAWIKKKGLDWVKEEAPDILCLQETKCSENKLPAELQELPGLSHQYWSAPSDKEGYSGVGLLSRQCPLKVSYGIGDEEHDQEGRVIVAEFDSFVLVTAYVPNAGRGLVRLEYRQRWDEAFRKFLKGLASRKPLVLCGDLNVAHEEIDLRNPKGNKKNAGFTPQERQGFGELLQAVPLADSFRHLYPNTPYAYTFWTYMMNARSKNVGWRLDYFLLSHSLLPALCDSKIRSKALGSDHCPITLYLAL
Summary of the method: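 Substrate: 50 nM final fluorophore/quencher THF-abasic duplex. Enzyme preincubated with compounds 15 min, RT. Progress derived from fluorescence difference, third minus first kinetic read.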

[5] = Counterscreen for APE1 Inhibitors: Fluorescent Dye Displacement Validation Assay (AID 1707);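 note: plate controls were ThO with dsDNA and no compound for no effect and ThO without dsDNA for full effect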
Summary of the method: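 Signal: ThO fluorescence (ex 480 nm/em 540 nm) on binding 50 nM dsDNA; displacement by test compound reduces it. Conditions: 250 nM dye, 50 mM Tris-HCl pH7.5, 2 mM MgCl2, 50mM NaCl, 0.01% Tween-20.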

[6] = target: Endonuclease 4 (Escherichia coli (strain K12)) (UniProt P0A6C1); test: Counterscreen for APE1 Inhibitors: qHTS Validation Assay for Inhibitors of Endonuclease IV (AID 1708); note: % is set by controls: 0 for no effect and ±100 for the full control effect
Summary of the method: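 Enzyme (2 nM) + compound, 15 min RT; add 50 nM TAMRA/BHQ-2 THF-site dsDNA; kinetic read ex525/em598, 3 reads/60 s; activity = read 3 − read 1. Buffer Tris pH 7.5, 50 mM NaCl, 2 mM MgCl2, DTT, Tween-20.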

[7] = qHTS for differential inhibitors of proliferation of Plasmodium falciparum line 7G8 (AID 1815);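 note: parasite growth measured after three days of incubation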; note: potency is the fitted concentration of half-maximal effect;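 for activity change, negative = inhibition: plate controls were vehicle wells for no effect and reference inhibitor wells for full effect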
[8] = qHTS for differential inhibitors of proliferation of Plasmodium falciparum line 3D7 (AID 1876); note: potency is the fitted concentration of half-maximal effect
[9] = qHTS for differential inhibitors of proliferation of Plasmodium falciparum line D10 (AID 1877);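 note: parasites grown with compound for 72 h before DNA staining; plate controls were vehicle wells for no effect and reference inhibitor wells for full effect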
[10] = qHTS for differential inhibitors of proliferation of Plasmodium falciparum line Dd2 (AID 1882); conditions: Potency: Plasmodium falciparum Dd2 proliferation inhibition;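 note: plate controls were DMSO vehicle for no effect and 0.29 µM artemisinin for full effect; nearly all actives have a fitted effect of over 65% in size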
Summary of the method: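 SYBR Green DNA fluorescence (ex 485, em 535 nm) after overnight lysis quantifies parasite growth; compound exposure lasted 72 h at 37 C on infected red cells at 2.5% hematocrit, 0.3% parasitemia (final). Artemisinin 0.29 uM and vehicle wells define normalization.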

[11] = Cell Viability - LYMP2-018 (AID 985); note: nearly all actives have a fitted effect of over 50% in size; note: potency is the fitted concentration of half-maximal effect
Summary of the method: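 Viability read as CellTiter-Glo luminescence (cellular ATP) after 24 hr compound exposure at 37 C of 2500 LYMP2-018 lymphoblastoid cells/well, pre-plated 5 hr. Hill-equation modelling gave AC50.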

[12] = Cell Viability - LYMP2-020 (AID 986); note: nearly all actives have a fitted effect of over 55% in size; note: potency is the fitted concentration of half-maximal effect
Summary of the method: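 Cytotoxicity in qHTS format: luminescent ATP readout from CellTiter-Glo after 24 h compound exposure at 37 C in complete medium. LYMP2-020 lymphoblastoid cells were seeded at 2500/well; concentration-response data fitted to the Hill equation for AC50.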

[13] = Cell Viability - LYMP2-022 (AID 987); note: nearly all actives have a fitted effect of over 55% in size; note: potency is the fitted concentration of half-maximal effect
Summary of the method: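 Cytotoxicity read as decreased cellular ATP (CellTiter-Glo luminescence, 30 min room temperature) after 24 hours compound exposure of 2500 lymphoblastoid LYMP2-022 cells/well at 37 C. Concentration-response data fitted with standard Hill equation for AC50.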

[14] = Cell Viability - LYMP2-024 (AID 988); note: nearly all actives have a fitted effect of over 60% in size; note: potency is the fitted concentration of half-maximal effect
Summary of the method: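 Cytotoxicity was taken as a decrease in ATP (CellTiter-Glo luminescence) after 24 hr compound exposure at 37 C of LYMP2-024 lymphoblastoid cells, 2500 cells/well. Concentration-response data were fitted to the Hill equation to give AC50.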

[15] = Cell Viability - LYMP2-026 (AID 989); note: nearly all actives have a fitted effect of over 50% in size; note: potency is the fitted concentration of half-maximal effect
Summary of the method: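 Cytotoxicity read as ATP-dependent luminescence (CellTiter-Glo, 30 min room temperature) after 24 h compound treatment at 37 C. LYMP2-026 lymphoblastoid line seeded at 2500 cells/well; AC50 derived by standard Hill equation.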

[16] = Cell Viability - LYMP1-002 - Assay at 24 hr (AID 993); note: potency is the fitted concentration of half-maximal effect
Summary of the method: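 qHTS cytotoxicity at 24 h: CellTiter-Glo ATP luminescence in lymphoblastoid line LYMP1-002 incubated with compound at 37 °C. Concentration-response modeled with the Hill equation for AC50; tetraoctylammonium bromide served as positive control.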

[17] = Cell Viability - LYMP1-002 - Assay at 40 hr (AID 994); note: nearly all actives have a fitted effect of over 60% in size; note: potency is the fitted concentration of half-maximal effect
Summary of the method: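 Cytotoxicity was read as loss of cellular ATP (CellTiter-Glo luminescence) after 40 hr compound exposure at 37 C of 2500 LYMP1-002 lymphoblastoid cells per well. Concentration-response data were fitted with the standard Hill equation to give AC50.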

[18] = qHTS for differential inhibitors of proliferation of Plasmodium falciparum line W2 (AID 1883); conditions: Potency: Plasmodium falciparum W2 proliferation inhibition;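 note: parasites grown with compound for 72 h before lysis and staining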; note: potency is the fitted concentration of half-maximal effect;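 for activity change, negative = inhibition: 0% = vehicle wells and -100% = control inhibitor wells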
[19] = qHTS for differential inhibitors of proliferation of Plasmodium falciparum line GB4 (AID 1816); conditions: Potency: Plasmodium falciparum GB4 proliferation inhibition;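 note: parasite growth measured after 72 h incubation; 0% = vehicle DMSO and -100% = reference inhibitor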
[20] = measured here: cell count channel max response
[21] = measured here: lipid channel max response

Oc1cc(O)c2c(c1)O[C@H](c1ccc(O)c(O)c1)[C@H](O)C2
inactive: outcome [1] | outcome [2] | activity change, negative = inhibition ([3]; at 25.7 µM (top of the series)) -1.15% and 0.397%
-2.18% and -16.1%: max response [3, 20]
-4.1% and -15.5%: max response [3, 21]

C[C@@H]1C(=O)NC2=Nc3cccc(Cl)c3CN21
-20.8%: max response [3, 20]
inactive: outcome [1] | outcome [2] | activity change, negative = inhibition ([3]; at 57.5 µM (top of the series)) 2.07% | Potency [4] | outcome [5] | outcome [6] | Potency [7] | Potency [8] | Potency [9] | Potency [10]
-17.8%: max response [3, 21]

CN1CCC[C@@H]1c1cccnc1
inactive: outcome [1] | outcome [2]

CN(C)/N=N/c1nc[nH]c1C(N)=O
inactive: Potency [11] | Potency [12] | Potency [13] | Potency [14] | Potency [15] | Potency [16] | Potency [17] | activity change, negative = inhibition ([3]; at 57.5 µM (top of the series)) 6.55%
10%: max response [3, 20]
19.3%: max response [3, 21]

Oc1ccc(Cl)cc1Sc1cc(Cl)ccc1O
inactive: Potency [16]

C=CCc1ccc(O)c(OC)c1
40.9% and 11.8%: max response [3, 21]
19.8% and 9.66%: max response [3, 20]
inactive: Potency [11] | Potency [12] | Potency [13] | Potency [14] | Potency [15] | Potency [16] | Potency [17] | activity change, negative = inhibition ([3]; at 57.5 µM (top of the series)) 13.1% and 1.99%

Oc1c(Cl)cc(Cl)cc1Sc1cc(Cl)cc(Cl)c1O
active: Potency [12] 31.6 µM | Potency [17] 50.1 µM
13.2%: max response [3, 21]
9.87%: max response [3, 20]
inactive: Potency [16] | activity change, negative = inhibition ([3]; at 57.5 µM (top of the series)) 0.0363%

Nc1ccc(C(=O)O)cc1
22.6%: max response [3, 21]
13.3%: max response [3, 20]
inactive: Potency [11] | Potency [12] | Potency [13] | Potency [14] | Potency [15] | Potency [16] | Potency [17] | activity change, negative = inhibition ([3]; at 57.5 µM (top of the series)) 6.97%

NC(=NCCCCCCN=C(N)/N=C(\N)Nc1ccc(Cl)cc1)/N=C(\N)Nc1ccc(Cl)cc1
active: Potency [11] 39.8 µM | Potency [12] 39.8 µM | Potency [13] 39.8 µM | Potency [14] 39.8 µM | Potency [15] 50.1 µM | Potency [16] 39.8 µM | Potency [17] 39.8 µM

Cc1c2oc3c(C)ccc(C(=O)N[C@@H]4C(=O)N[C@H](C(C)C)C(=O)N5CCC[C@H]5C(=O)N(C)CC(=O)N(C)[C@@H](C(C)C)C(=O)O[C@@H]4C)c3nc-2c(C(=O)N[C@@H]2C(=O)N[C@H](C(C)C)C(=O)N3CCC[C@H]3C(=O)N(C)CC(=O)N(C)[C@@H](C(C)C)C(=O)O[C@@H]2C)c(N)c1=O (I: T[dV]P[Sar][NMeV] / II: T[dV]P[Sar][NMeV]; ester I:1-I:C, II:1-II:C; linker I:N-II:N via Actinocin(9to1))
active: Potency [12] 0.0063 µM | Potency [13] 0.0126 µM | Potency [14] 0.004 µM | Potency [16] 0.0079 µM | Potency [17] 0.0032 µM

Oc1ccc(O)cc1
3.65% and -23.9%: max response [3, 21]
3.88% and -20.5%: max response [3, 20]
inactive: Potency [15] | outcome [1] | outcome [2] | activity change, negative = inhibition ([3]; at 57.5 µM (top of the series)) -1.63% and -0.961% | Potency [4] | outcome [5]
active: Potency [12] 50.1 µM | Potency [13] 39.8 µM | Potency [14] 50.1 µM | Potency [16] 39.8 µM | Potency [7] 8.91 µM | Potency [8] 11.2 µM | Potency [18] 12.6 µM

CN=C(NC#N)Nc1ccc(C2=NNC(=O)CC2C)cc1 (configuration not stated)
inactive: activity change, negative = inhibition ([3]; at 57.5 µM (top of the series)) 2.25% | Potency [4] | outcome [5] | outcome [6] | Potency [19] | Potency [8] | Potency [9] | Potency [10] | Potency [18]
14.7%: max response [3, 20]
17.1%: max response [3, 21]

COc1cc(-c2ccc(=O)[nH]n2)ccc1OC(F)F
inactive: outcome [1] | outcome [2] | Potency [4] | outcome [5] | outcome [6] | Potency [7] | Potency [19] | Potency [8] | Potency [9] | Potency [10] | Potency [18]

CC(=O)O[C@]1(C(C)=O)CC[C@H]2[C@@H]3C[C@H](C)C4=CC(=O)CC[C@]4(C)[C@H]3CC[C@@]21C
active: Potency [11] 39.8 µM | Potency [13] 39.8 µM
inactive: Potency [16] | Potency [17]

CNCCC(Oc1ccccc1C)c1ccccc1 (configuration not stated)
active: Potency [7] 7.94 µM
inactive: activity change, negative = inhibition ([3]; at 57.5 µM (top of the series)) 2.16% | Potency [4] | outcome [5] | outcome [6] | Potency [9]
19.1%: max response [3, 20]
23.2%: max response [3, 21]
